Data on 25 molecules can be found in the supplement of paper PMC12669032.

One assay has as its system Roseburia intestinalis. The assay is described as follows: growth AUC relative to DMSO control (median of replicates) (fraction); higher = more growth (less inhibition), active = hit call of the paper. The following applies: 20 µM; 24 h. In outline: (§1)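 Each value is the median of three biological replicates, grown on separate days, of a gut bacterial monoculture incubated anaerobically at 37 °C in mGAM with 20 µM compound (1% DMSO). Cultures started at OD600 0.05 and were read at OD600 hourly for 24 h, with the minimum OD set to 0. Area under the growth curve was normalised to the plate median of solvent-only wells, or to row and column medians on the industrial chemical plate.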

The test system of a further assay is Streptococcus salivarius. The description is as above. The following applies: 20 µM; 24 h. In outline:
as §1

Unmarked numbers belong to inactive results.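 The calls were made as follows: active = AUC reduced over 20% with Padj below 0.05 in at least 2 of 3 replicates; inactive = otherwise.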

Take `CCc1ccc(C(c2ccc(CC)cc2)C(Cl)Cl)cc1`: the “growth AUC” value with Roseburia intestinalis was 1; in the assay on Streptococcus salivarius, 0.963.
The corresponding values for `COC(=O)Nc1ccc(Cl)c(Cl)c1` are 1 and 0.918.
For `CCc1nc2ncnn2c(N)c1CCCC(=O)O.Cl` the same measures were 0.991 and 1.01.
The corresponding values for `Cc1ccc(C(C)NC(=O)[C@@H](NC(=O)OC(C)C)C(C)C)cc1` (stereo not given in full) are 0.956 and 0.963.
Consider `NC1=C(Cl)C(=O)c2ccccc2C1=O`, for which the “growth AUC” value was 0.963 with Roseburia intestinalis and 1 in the assay on Streptococcus salivarius.
With `COCCN(C(=O)CO)c1c(C)cccc1C(=O)O`, the figures for the “growth AUC” value in the assay on Roseburia intestinalis and in the assay on Streptococcus salivarius were 1.01 and 0.965, respectively.
The corresponding values for `CC(C)N(C)S(=O)(=O)NC(=O)c1cc(-n2c(=O)cc(C(F)(F)F)[nH]c2=O)c(F)cc1Cl` are 0.987 and 1.01.
On to `CN(C)C(=O)SCCCCOc1ccccc1`, for which the “growth AUC” value is 0.998 in the assay with Roseburia intestinalis and 0.99 with Streptococcus salivarius.
For `CCc1cccc(C)c1N(C(=O)C(=O)O)[C@@H](C)C(=O)O` the same measures were 0.973 and 0.943.
Consider `CCOC(=O)c1cnn(C)c1S(=O)(=O)NC(=O)Nc1nc(OC)cc(OC)n1`, for which the entries for the “growth AUC” value with Roseburia intestinalis and in the assay on Streptococcus salivarius were 1.08 and 1.01, respectively.
For the molecule `CCSC(=O)N(CC)CC`, the “growth AUC” value in the assay with Roseburia intestinalis was 1.06; in the assay with Streptococcus salivarius, 0.954.
For `Cn1cc(C(=O)Nc2ccc(F)cc2-c2ccc(Cl)c(Cl)c2)c(C(F)F)n1` the same measures were 0.989 and 0.897.
The corresponding values for `COC1CCC2(CC1)NC(=O)C(c1cc(C)ccc1C)=C2O` (stereo not given) are 0.986 and 1.03.
In the case of `CCc1cccc(CC)c1N(COC)C(=O)C(=O)O`, the entries for the “growth AUC” value in the assay with Roseburia intestinalis and in the assay on Streptococcus salivarius were 1 and 1.02, respectively.
The corresponding values for `O.O=C(Nc1ccc(Cl)c(Cl)c1)Nc1cc(Cl)ccc1Oc1ccc(Cl)cc1S(=O)(=O)[O-].[Na+]` are 0.792 (active) and 0.478 (active).
In the case of `CCCOc1nc2ccc(I)cc2c(=O)n1CCC`, the entries for the “growth AUC” value in the assay with Roseburia intestinalis and in the assay with Streptococcus salivarius were 0.942 and 0.994, respectively.
For `C#CCN(C)c1c(C#N)cnn1-c1nn2c(c1Cl)CCCC2` the same measures were 1.02 and 1.03.
The corresponding values for `COC1CCC2(CC1)NC(=O)C(c1cc(C)ccc1C)C2O` (stereo not given) are 0.974 and 1.04.
On to `CN(C)C(=O)c1cccnc1S(N)(=O)=O`, for which the “growth AUC” value with Roseburia intestinalis was 1.03; in the assay on Streptococcus salivarius it was 0.978.
The corresponding values for `CCCN(CCOc1c(Cl)cc(Cl)cc1Cl)C(=O)NC=O` are 0.979 and 0.993.
Regarding `CC(C)(SC(=O)N1CCCCC1)c1ccccc1`, the “growth AUC” value in the assay on Roseburia intestinalis was 1.05; in the assay with Streptococcus salivarius, 0.98.
As to `N#CC(=NOCC1OCCO1)c1ccccc1`, the “growth AUC” value in the assay with Roseburia intestinalis was 0.968; with Streptococcus salivarius, 0.976.
The corresponding values for `CCN(Cc1c(F)cccc1Cl)c1c([N+](=O)[O-])cc(C(F)(F)F)cc1[N+](=O)[O-]` are 0.864 and 0.926.
The corresponding values for `CCCCOC(=O)C(C)Oc1ccc(Oc2ccc(C(F)(F)F)cn2)cc1` (stereo not given) are 0.932 and 0.974.
As to `C=CCO/N=C(\CCC)C1=C([O-])CC(C)(C)C(C(=O)OC)C1=O.[Na+]` (stereo not given), the “growth AUC” value in the assay with Roseburia intestinalis was 0.982; in the assay on Streptococcus salivarius, 1.02.
